Assay outcomes from PubChem.
miR-21 act: qHTS Assay for Modulators of miRNAs and/orActivators of miR-21; HeLa miR-21 FLuc reporter, luciferase, 48 h; Potency, µM (series often up to 38.3 µM), for inactives: at the top dose activity change, positive = activation, actives largely listed as activators; 340,000 tested, under 10 active; AID 2288, 2010;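 further: % of control where 0% means no effect; miR-21 action dims this reporter so a rising signal means less miR-21 action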
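HeLa cells stably expressing CMV-driven firefly luciferase with a downstream miR-21 binding sequence, endogenously expressing miR-21, were treated with titrations (up to about 40uM final) for 48 hours at 37 degree Celsius. Luciferase luminescence was read after lysis.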
DT40 TDP1 no CPT: qHTS for Inhibitors of human tyrosyl-DNA phosphodiesterase 1 (TDP1): qHTS in cells in absence of CPT; DT40 Tdp1-/- hTDP1 cells, no CPT, ATP luminescence, 48 h; Potency, µM (series often up to 46.2 µM), for inactives: at the top dose activity change, negative = growth inhibition, hits mostly inhibitors; 420,000 compounds, 15% hits; AID 686978, 2013; further: potency means the concentration at half of the fitted maximal effect; on the % scale 0 is the no-effect control and ±100 the full control effect; nearly all actives have a fitted effect of over 55% in size
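Camptothecin absent (DMSO only). Human TDP1-complemented DT40 knockout cells, 400 cells/well, 37 °C for minimum 48 hr; ATP measured via CellTiter-Glo, 30 min dark incubation, luminescence.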
TDP1 inh: qHTS Assay for Inhibitors of Tyrosyl-DNA Phosphodiesterase (TDP1); Tyrosyl-DNA phosphodiesterase 1 (Homo sapiens), Q9NUW8; Potency, µM (series often up to 130 µM), inactives show at the top dose activity change, negative = inhibition, actives largely listed as inhibitors; AID 485290, 2010; 350,000 compounds, 0.28% hits; recombinant TDP1, AlphaScreen DNA substrate cleavage; further: potency means the concentration at half of the fitted maximal effect; on the % scale 0 is the no-effect control and ±100 the full control effect; nearly all actives have a fitted effect of over 40% in size
Target sequence (Q9NUW8 whole entry, looked up): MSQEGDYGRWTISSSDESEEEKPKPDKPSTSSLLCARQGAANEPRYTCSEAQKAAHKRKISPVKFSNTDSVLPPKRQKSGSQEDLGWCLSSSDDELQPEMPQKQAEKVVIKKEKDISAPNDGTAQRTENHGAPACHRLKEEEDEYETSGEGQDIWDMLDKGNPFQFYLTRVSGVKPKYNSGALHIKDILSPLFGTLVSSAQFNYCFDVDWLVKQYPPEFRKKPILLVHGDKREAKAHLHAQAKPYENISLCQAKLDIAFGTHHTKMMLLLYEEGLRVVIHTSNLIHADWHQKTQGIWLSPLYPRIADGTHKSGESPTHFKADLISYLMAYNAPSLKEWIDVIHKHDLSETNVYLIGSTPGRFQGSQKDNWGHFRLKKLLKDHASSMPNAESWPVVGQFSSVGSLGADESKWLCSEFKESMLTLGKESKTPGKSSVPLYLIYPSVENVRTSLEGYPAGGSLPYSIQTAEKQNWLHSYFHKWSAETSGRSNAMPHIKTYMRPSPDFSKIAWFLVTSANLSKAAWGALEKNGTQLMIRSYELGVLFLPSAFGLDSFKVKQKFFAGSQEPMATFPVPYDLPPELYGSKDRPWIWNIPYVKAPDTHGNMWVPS
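Recombinant human Tdp1 (E. coli-expressed, 1 nM final) preincubated with compounds 15 min at room temperature, then 5'-biotin/3'-phosphotyrosine-FITC DNA substrate (15 nM final) added for 5 min. AlphaScreen beads (10 ug/ml final) added 10 min; cleavage lowers signal.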
TDP1 cell CPT: qHTS for Inhibitors of human tyrosyl-DNA phosphodiesterase 1 (TDP1): qHTS in cells in presence of CPT; chicken DT40 Tdp1-/-;hTDP1 cells + 20 nM CPT, ATP luminescence, 48 h; Potency, µM (highest dose often 46.2 µM), for inactives: top-dose activity change, negative = growth inhibition, most hits filed as inhibitors; 420,000 compounds, 12% hits; further: potency means the concentration at half of the fitted maximal effect; on the % scale 0 is the no-effect control and ±100 the full control effect; nearly all actives have a fitted effect of over 55% in size
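Chicken DT40 Tdp1-/- cells complemented with human TDP1, 400 cells/well, exposed to compounds plus 20 nM camptothecin for at least 48 h at 37 C; viability read as ATP content by CellTiter-Glo luminescence.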
uPA generation: qHTS for Inhibitors of Cell Surface uPA Generation; cell surface uPA generation assay, qHTS; Potency, µM (titrated, usually from 38.3 µM), for inactives: at the top dose activity change, negative = inhibition, hits mostly inhibitors; 330,000 compounds, 0.31% hits; AID 540303, 2011; active means well fitted inhibition curve with a large enough effect; inconclusive means small, poorly fitted or top-dose-only effect; inactive means no such curve, though single readings can be large or run the other way; tested in mouse RAW 264.7 cells; further: potency means the concentration at half of the fitted maximal effect; on the % scale 0 is the no-effect control and ±100 the full control effect; nearly all actives have a fitted effect of over 55% in size
Starred values were filed as active, the others as inactive; ? = inconclusive; . = not tested or not shown; [ ] = dose if it differs, or a comment. Compounds with a hit are over-represented: about 16% of the library has one in this group of screens. Unless noted, the call rests on the fitted dose curve; in most records, active means well fitted curve in the direction sought with a large enough effect; inconclusive means small, poorly fitted or top-dose-only effect, or another doubt; inactive means no such curve, though single readings can be large; an effect the other way counts as inactive or inconclusive.

SMILES	miR-21 act	DT40 TDP1 no CPT	TDP1 inh	TDP1 cell CPT	uPA generation
CCCc1c(-c2ccc(Cl)cc2)ncn1Cc1ccccc1OC	.	21µM*	.	12µM*	.
O=C(NNC(=O)c1ccccc1OCc1ccc(F)cc1)c1ccccc1O	9%	5.2µM*	-3%	6.5µM*	?
COCCN(C(=O)COC(=O)c1ccc2c(c1)OCCO2)c1c(N)n(Cc2ccccc2)c(=O)[nH]c1=O	.	0%	1%	0%	-2%
CC[C@@H](C)[C@@H]1CN([C@@H](CN2CCC[C@H]2CN2C(N)=NC[C@H]2C(C)C)C(C)C)C(=N)N1CCc1ccc(Cl)c(Cl)c1	.	16µM*	-9%	?	2%
O=c1[nH]c(CSc2nnc(COc3ccccc3)n2-c2ccccc2)nc2ccccc12	-12%	-29%	10%	-1%	-19%
COc1ccc(CCNC(=O)c2ccc([N+](=O)[O-])cc2Cl)cc1OC	.	-1%	.	21%	-3%
CCN1CCCC1CNC(=O)c1ccc2c(=O)n(CCOC)c(=O)[nH]c2c1 (stereo not drawn)	2%	-10%	5%	13%	3%
COC(=O)c1cccc(C(=O)N2CCCC(C(=O)c3cccc(OC(C)C)c3)C2)c1 (stereo not drawn)	0%	?	2%	?	26%
Cc1cc(C(=O)CSc2nc(N)cc(=O)[nH]2)c(C)n1CCc1ccc(F)cc1	16%	12µM*	10%	18µM*	-5%
COc1ccc(C(=O)NC(=S)Nc2ccc(CN3CCOCC3)cc2)cc1Cl	12%	16µM*	10%	18µM*	0%
O=C(Nc1cc(C(F)(F)F)ccc1-n1cncn1)c1ccc(Br)cc1	-6%	-19%	2%	0%	2%
CCOc1ccccc1CNS(=O)(=O)c1ccc(-c2cnc(C3CC3)o2)cc1	27%	0.65µM*	4%	0.82µM*	0.28µM*
Cc1ccc(C2CC(c3ccccc3)=NN2c2ccc(S(N)(=O)=O)cc2)cc1 (stereo not drawn)	.	?	.	29µM*	.
Fc1ccc2nc(Nc3nc4c(F)cc(F)cc4s3)sc2c1	-10%	15µM*	11%	16µM*	4%
CC(C)N(C(=NCc1ccccc1)NC(=O)c1ccccc1)C(C)C	.	1%	.	-13%	9%
O=C(COc1ccc(Cl)cc1)NCCc1csc(-c2ccc(C(F)(F)F)cc2)n1	-2%	23µM*	-1%	?	.
C=C(C)c1cccc(C(C)(C)NC(=O)NNC(=O)c2ccccc2O)c1	0%	?	2%	3%	.
OC(c1cccc(Cl)c1)c1nc(/C=C/c2ccc(C(F)(F)F)cc2)cs1 (stereo not drawn)	.	?	.	23µM*	.
CN(C)/C(=C\C(=O)c1ccccc1)C(=O)c1ccccc1	.	-7%	.	-2%	3%
COC(=O)c1ccccc1NC(=O)CCC(=O)N1CCOc2ccccc21	-17%	-29%	9%	-20%	.
Cc1ccc(CNC(=O)COC(=O)c2cc3c(s2)CCC(C)C3)cc1 (stereo not drawn)	-4%	?	0%	21µM*	4%
CC(=O)NC(Cc1ccccc1C)C(=O)NC1CCN(C(=O)c2cccc(C)c2)CC1 (stereo not drawn)	0%	-13%	0%	1%	-7%
NC(=O)CN1CCN(S(=O)(=O)c2ccc(Br)cc2)CC1	-1%	-11%	5%	1%	-5%
COc1ccc(C2/C(=C(/O)c3ccc4c(c3)CC(C)O4)C(=O)C(=O)N2CCCn2ccnc2)cc1 (stereo not drawn)	3%	-6%	4%	10%	-2%
COc1ccc(NC(=O)C2Cc3c(-c4ccccc4Oc4ccccc4)ccnc3O2)cn1 (stereo not drawn)	.	15µM*	.	15µM*	.
SMILES	miR-21 act	DT40 TDP1 no CPT	TDP1 inh	TDP1 cell CPT	uPA generation
CSCCC(=O)Nc1nc(-c2ccccn2)cs1	-4%	?	10%	16µM*	-3%
CCn1cc(C(=O)NC(=S)Nc2sc3c(c2C(=O)OC)CCCCCC3)cn1	-2%	-11%	0%	-7%	-1%
Cc1[nH]n(-c2ccccc2)c(=O)c1/C=N/N1C(=O)c2cccc3cccc(c23)C1=O	5%	16µM*	8%	?	-6%
COc1ccc(C(=O)Oc2ccc(/C=N/NC(=O)Cc3ccc([N+](=O)[O-])cc3)cc2)cc1	-4%	-11%	-1%	-19%	2%
O=C(Nc1ccc(/C=C/c2ccc(NC(=O)c3cc(S(=O)(=O)O)c4cccnc4c3O)cc2S(=O)(=O)O)c(S(=O)(=O)O)c1)c1cc(S(=O)(=O)O)c2cccnc2c1O	.	-22%	.	-23%	.
CC(=O)n1cc(/C=N/NC(=O)c2ccccc2Cl)c2ccccc21	-20%	3%	.	-2%	-21%
COc1cc(CNc2ccc(N3CCOCC3)c(C(=O)O)c2)ccc1OCC(N)=O	0%	-7%	7%	-21%	0%
CCO/C(C)=N/n1c2nc3ccccc3nc2c2c(=O)n(C3CCCC3)c(C)nc21	-9%	15µM*	0%	18µM*	7%
CSc1ncc(Cl)c(C(=O)Nc2cccc(C)c2)n1	-4%	-26%	1%	-28%	-3%
COc1ccc2nc(NC(=O)c3ccc(NC(=O)C4CCCO4)cc3)sc2c1 (stereo not drawn)	-6%	?	.	?	4%
Cc1sc2ncnc(SCC(=O)N3c4ccccc4Sc4ccc(Cl)cc43)c2c1C	-7%	?	0%	-10%	1%
COc1ccc2[nH]c3c(c2c1)CCN1C(=O)C(CC(=O)NCCN2CCOCC2)C[C@H](C(=O)N(C(C)C)C(C)C)[C@@]31C (stereo partly drawn)	.	-20%	0%[56.1 µM]	?	-10%
CCOC(=O)c1nnc(-c2ccc(C)cc2)nc1Sc1ccc(Cl)cc1	1%	8.2µM*	8%	8.2µM*	3%
CCOc1ccccc1-c1nc(-c2cccc(Br)c2)no1	-8%	-11%	-8%	-22%	.
O=C(OCCc1cc2ccccc2c(=O)o1)c1ccc(F)cc1	.	1%	-3%	?	-11%
COc1cccc(Nc2nc3ccccc3n3nnnc23)c1	-38%	?	7%	?	-11%
CCn1nc(C(=O)Nc2nc3ccc(C)cc3s2)c2ccccc2c1=O	1%	-22%	5%	-19%	-5%
CCS(=O)(=O)N1Cc2cc(C(=O)NCCOC)nc(-c3cccc(-c4ccncc4)c3)c2[C@H]1CCO	.	-3%	.	-11%	.
O=S1(=O)CC(N2CCN(Cc3ccccc3F)CC2)CN1Cc1cn(Cc2ccc(Cl)cc2)nn1 (stereo not drawn)	.	13µM*	.	18µM*	.
